Source: PubChem BioAssay (NCI)
The panel holds about 83,000 compounds, 20% with a hit somewhere; the sample as a whole holds those more often.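 In brief: 96-well plates, 48 h treatment, single concentration, percent growth endpoint.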 Unmarked numbers belong to inactive results. Active and inactive are the calls of the source. How the source made its calls: active means growth percent below 10; inactive means the rest.

Experiments:
Assay in all cases: NCI-60 one-dose screen, 48 h (100 = growth as untreated, 0 = no growth, -100 = all killed)
Conditions in all cases: 10 µM unless noted
[1] = test system: RPMI-8226 leukemia
[2] = test system: OVCAR-8 ovarian
[3] = test system: OVCAR-5 ovarian
[4] = test system: OVCAR-4 ovarian
[5] = test system: SK-OV-3 ovarian
[6] = test system: IGROV1 ovarian
[7] = test system: OVCAR-3 ovarian
[8] = test system: HS 578T breast
[9] = test system: NCI/ADR-RES ovarian
[10] = test system: T-47D breast
[11] = test system: BT-549 breast
[12] = test system: MDA-MB-435 melanoma
[13] = test system: SW-620 colon
[14] = test system: MCF7 breast
[15] = test system: HCT-116 colon
[16] = test system: HCC-2998 colon
[17] = test system: KM12 colon

Row | Structure (SMILES) | growth [1] | growth [2] | growth [3] | growth [4] | growth [5] | growth [6] | growth [7] | growth [8] | growth [9] | growth [10] | growth [11] | growth [12] | growth [13] | growth [14] | growth [15] | growth [16] | growth [17]
1 | O=C(O)CC(C(=O)O)/C(=C\c1ccccc1)c1ccccc1 (stereo not given) | 102% | 100% | 104% | 107% | 97.4% | 120% | 113% | 105% | 110% | 93.1% | 122% | 115% | 103% | 94.7% | 119% | 108% | 108%
2 | Oc1nc(NCc2ccccc2)sc1/C=C1\C=Nc2ncccc21 | 87.1% | 47.9% | 82.2% | 96.4% | 53.9% | 67.2% | 53.5% | 53.2% | 73.7% | 63.6% | 42.7% | 74.2% | 44.5% | 42% | 24.3% | 102% | 55%
3 | CCOC(=O)CC[C@H](NC(=O)c1ccc(N(C)Cc2cnc3nc(N)nc(N)c3n2)c2ccccc12)C(=O)OCC | 23% | 23.9% | 55.6% | 91.1% | 50.7% | 24.5% | 45.4% | 58% | 39.3% | 53.9% | 51.1% | 37.4% | 22% | 18.4% | 20.4% | 35.6% | 23.8%
4 | CCOC(=O)NCCCC(=O)NCCc1ccccc1 | 110% | 104% | 118% | 107% | 108% | 106% | 108% | 106% | 104% | 100% | 110% | 109% | 111% | 97.8% | 97.6% | 99.1% | 96.6%
5 | COc1ccc(C(=O)Nc2ncc(Cc3ccc(Cl)cc3)s2)cc1 | 18.2% | 25.7% | 30.2% | 49.1% | 40% | 14.4% | -16.2% (active) | 18.2% | 9.45% (active) | 25.9% | 17.8% | 2.35% (active) | 25.7% | 8.72% (active) | 3.61% (active) | 6.76% (active) | 5.8% (active)
6 | CC(=O)c1ccc(-n2cc(CN3CCN(c4cc5c(cc4F)c(=O)c(C(=O)O)cn5C4CC4)CC3)nn2)cc1 | 47.9% | 95.1% | 103% |  | 84.9% | 75.3% | 90.4% | 80.6% | 87.9% | 96.4% | 102% | 96.3% | 90% | 72.9% | -9.74% (active) | 86% | 84.9%
7 | CCN1C(=O)N(c2ccccc2)C2NC(=S)N(/N=C/C=C/c3ccccc3OC)C21 (stereo not given) | 14.7% | 9.48% (active) | 27.8% | 45.5% | 31.6% | 3.96% (active) | 4.35% (active) | 20.2% | 6.95% (active) | 42.3% | 20.4% | -27.5% (active) |  | 7.64% (active) | 9.02% (active) | 14.8% | 11.3%
8 | COc1ccc2c(c1)c(-c1nc(-c3ccc4ccccc4c3)cs1)cn2C | 102% | 95.3% | 91.6% | 94.3% | 93% | 85.9% | 96.2% | 97% | 98% | 58% | 89% | 70.1% | 73.4% | 30.8% | 87.9% | 99.5% | 67.4%
9 | COc1ccc(CNc2ccc3nc(NC(=O)CN4CCCCCC4)sc3c2)cc1 | 55.6% | 87.8% | 95.5% | 62.3% | 103% |  | 101% | 115% | 82.9% | 42.8% | 86.1% | 94.1% | 86.7% | 69.1% | 68.6% | 109% | 89.2%
10 | N#Cc1ccc(/C=C/c2cn(-c3ccccc3)nc2-c2cccc([N+](=O)[O-])c2)cc1 | 74.8% | 44.1% | 64.2% | 33.1% | 69.8% | 51.2% | 70% | 76.2% | 62.8% | 75% | 40.5% | 61.2% | 57.1% | 58.7% | 30.1% | 82% | 65.7%
11 | CCOC(=O)c1c(C)nc2c(c1N)C(=O)C(=O)N2Cc1ccc(OC)cc1 | 20.1% | 61.6% | 97.5% | 46.6% | 108% | 82.5% | 18.2% | 79.2% | 8.45% (active) | 49.1% | 80.5% | 31% | 41.9% | 18.6% | 25.1% | 99.3% | 25.7%
12 | COc1cc(O)c2c(=O)c3c(CC=C(C)C)cc(OC)c(O)c3oc2c1 | 29.8% | 26.4% | 51.2% | 52.5% | 17% | 41.7% | 1.93% (active) | 36.1% | 16.1% | 45.9% | 33.2% | -3.84% (active) | 26.3% | 23% | 11.8% |  | 23.2%
